Bioassay records (PubChem)
In the library only some 3.1% were active in any assay of this set; here they are far more common.
HSF1 activator – increases HSF-1 driven luciferase reporter signal; NIH3T3-HGL HSF-1 luciferase reporter, MG132, 8 h; 100% = twice DMSO control signal; activation, % at 9 µM; 300,000 compounds, 1.7% hits; AID 504408;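 active means mean replicate activation of at least 50% with a set share of replicates each reaching 50%; inconclusive means only one of those two conditions met; inactive means mean below 50% and too few replicates reaching it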;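 further: 0% = median of the neutral control wells and 100% = twice that signal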
HIF activator – HIF pathway transcriptional activation. U2OS HRE-luciferase reporter, luminescence; normalized: DMSO 0%, desferrioxamine 100%. activation, % at 7.5 µM (by protocol). 300,000 compounds, 0.32% hits;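 active means mean activation of at least 10% of the iron chelator positive control signal, with at least half of replicates also reaching 10%; inconclusive means mean and replicate majority disagree about reaching 10%; inactive means mean and most replicates under 10%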
ARNT-TACC3 inh – ARNT/TACC3 interaction disruption | Q9Y6A5 | AlphaScreen His-ARNT PAS-B/GST-TACC3 binding, luminescence; TACC3 fragment carries E629A point mutation | inhibition, % at 9.99 µM | 390,000 compounds, 0.66% hits;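 active means mean inhibition of replicates at least 50% and at least half of replicates each reaching 50%; inconclusive means half or more replicates reach 50% but mean below 50%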;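 further: 0% = complete ARNT plus TACC3 wells and 100% = ARNT alone without TACC3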
HSP90 inh – blocks HSP90-mediated luciferase refolding in reticulocyte lysate. Rabbit reticulocyte lysate, luciferase refolding luminescence, 3 h. inhibition, % at 5.6 µM. 290,000 compounds, 0.91% hits;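 active means inhibition above the screen-wide mean plus 3 SD, computed separately per campaign, cut at about 16% in these data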;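 further: 0% = DMSO wells and 100% = 60 µM geldanamycin wells; inhibitors lower the luminescence because luciferase stays unfolded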
HSF1 inhib – HSF1 inhibition; 300,000 compounds, 0.77% hits; activity change, negative = inhibition, % at 7.5 µM (by protocol); NIH3T3-HGL HSE-luciferase, MG132-induced, luminescence 8 h; hits give low values;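 active means more than half of replicate wells show activity change below -50%, luminescence cut by over half; inconclusive means some wells, but at most half, below -50%; inactive means no replicate well below -50%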;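 further: luciferase reports HSF-1 transcriptional activity via heat shock element; 0% = median of DMSO wells and -100% = zero luminescence signal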
Numbers without * were called inactive; ? = inconclusive; . = no result shown; + = active, no number.

SMILES	HSF1 activator	HIF activator	ARNT-TACC3 inh	HSP90 inh	HSF1 inhib
O=C(Nc1nnc(C2=COCCO2)o1)c1ccc(F)cc1	1	1	50*	3	-5
CCc1cc(C(=O)NCC(C)(C)N2CCOCC2)sc1C	-76	1	-4	.	-68*
Cc1cc(C)c2nc(NC(=O)c3ccc(OCC4CCCO4)cc3)sc2c1 (stereo not given)	35	0	.	-3	14
Cc1cccc(Oc2coc3cc(OC(=O)c4cccs4)ccc3c2=O)c1	59*	-26	-9	1	29
O=C(CN(CC1CCCO1)S(=O)(=O)c1ccc(S(=O)(=O)NC2CC2)cc1)Nc1ccccc1 (stereo not given)	115*	0	-3	2	61
Cc1ccc2nc(SCC(=O)Nc3cccc(S(N)(=O)=O)c3)[nH]c2c1	-6	0	2	0	-2
COc1ccc(NC(=O)N(C)C[C@@H]2Oc3ncc(-c4cccnc4)cc3C(=O)N([C@H](C)CO)C[C@@H]2C)cc1	.	.	-1	.	.
CC(C)(C)c1ccc(C(=O)NCCCn2ccnc2)cc1	-12	1	+	3	5
O=C(C[C@H]1C[C@H]2c3cc(NS(=O)(=O)c4ccc(F)cc4)ccc3O[C@H]2[C@H](CO)O1)NCc1ccc(-c2ccccc2)cc1	.	.	11	.	.
CCC(=O)Nc1ccc2c(c1)OC[C@@H](C)N(Cc1nccs1)C[C@H](C)[C@H](OC)CN(C)C2=O	.	.	-7	.	.
Cc1c(C(=O)NC2CCCCC2)oc2ccc(F)cc12	28	5	-10	1	16
O=[N+]([O-])c1cccc(-c2nc(-c3cccs3)c(-c3cccs3)[nH]2)c1	-2	0	0	-3	-5
Cc1[nH]c2ccc(-c3nnc(SCC(=O)c4ccc(F)cc4)o3)cc2c1C	-64	0	3	0	-60*
COc1ccccc1N1CCN(/N=C\c2ccc(C)o2)CC1	63*	6	3	-2	31
CS(=O)(=O)Nc1ccc2c(c1)[C@H]1C[C@H](CC(=O)NCc3ccc(Cl)cc3)O[C@H](CO)[C@H]1O2	.	.	2	.	.
COc1cccc(NC(=O)Nc2ccc3c(c2)C(=O)N(C)C[C@H](OC)[C@@H](C)CN(C)[C@@H](C)CO3)c1	.	.	5	.	.
N#C[C@H]1[C@@H](c2ccc(C#Cc3ccccc3F)cc2)[C@@H](CO)N1C(=O)C1CCCCC1	.	.	12	.	.
Cc1ccc(/C=C2\SC(=S)N(CCC(=O)NNC(=O)c3ccccc3O)C2=O)cc1	-3	-1	4	6	-14
C[C@H](CO)N1C[C@H](C)[C@@H](CN(C)Cc2ccc(C(=O)O)cc2)OCCCC[C@H](C)Oc2ccc(NC(=O)Nc3ccc4c(c3)OCO4)cc2C1=O	.	.	-12	.	.
O=C(/C=C/c1ccc(S(=O)(=O)N2CCOCC2)cc1)NCc1ccc(Cl)cc1	4	-1	14*	2	-7
Cc1csc(SCc2nnc(-c3ccc(Cl)cc3)o2)n1	59*	2	-7	-1	27
Cc1ccc2c(c1)c1nnc(SCC(=O)N3CCCc4ccccc43)nc1n2CC(=O)O	-7	0	67*	-3	3
COc1ccc(CN(C)C[C@H]2OCCCC[C@H](C)Oc3ccc(NC(=O)CCC(F)(F)F)cc3C(=O)N([C@H](C)CO)C[C@@H]2C)cc1	.	.	5	.	.
CN(Cc1ccccc1)C(=O)c1ccccc1NC(=O)C1=CSCCO1	-79	-1	11	-2	-76*
C[C@@H]1CCCCO[C@H](CN(C)CC2CCCCC2)[C@H](C)CN([C@H](C)CO)C(=O)c2cc(NS(=O)(=O)c3ccccc3)ccc2O1	.	.	5	.	.
SMILES	HSF1 activator	HIF activator	ARNT-TACC3 inh	HSP90 inh	HSF1 inhib
CCc1nnc(NC(=O)c2ccc(S(=O)(=O)N3CCc4ccccc4C3)cc2)s1	-13	0	-5	0	-1
CCCNC(=O)Nc1ccc2c(c1)C(=O)N(C)[C@H]1CC[C@@H](CC(=O)O)O[C@@H]1CO2	.	.	-23	.	.
N#Cc1ccc(-c2ccc3c(c2)[C@H]2[C@H](CCN2S(=O)(=O)c2ccccc2F)[C@@H](CO)N3)cc1	.	.	-12	.	.
C[C@@H]1CCCCO[C@@H](CN(C)CC2CCCCC2)[C@@H](C)CN([C@@H](C)CO)C(=O)c2cc(NS(=O)(=O)c3ccc(F)cc3)ccc2O1	.	.	1	.	.
O=C(CNC(=O)c1ccc2c(c1)OCO2)N/N=C(Br)/C=C/c1ccccc1	66*	1	-2	1	34
Cc1nnc2sc(SCc3ccc(Br)cc3)nn2c1=O	15	-1	-7	3	13
O=C(/C(=C(\[O-])c1ccccc1)[n+]1ccc2ccccc2c1)c1ccccc1	4	0	50*	-2	-4
CCOC(=O)Cc1csc2nc(-c3ccccc3)nn12	4	-1	-26	3	-1
Cc1noc(C)c1NC(=O)N(C)C[C@H]1Oc2ccc(NS(=O)(=O)c3cccs3)cc2CC(=O)N([C@H](C)CO)C[C@@H]1C	.	.	1	.	.
O=[N+]([O-])c1cc(Cl)ccc1-c1nc(-c2ccccc2)no1	95*	4	-3	5	39
CCOc1ccc(NCc2nnc(SCC(=O)Nc3cc(C)on3)n2-c2ccc(OC)cc2)cc1	-83	-3	-6	0	-80*
Cc1cc(C)c(NC(=O)CSc2nncn2-c2cccnc2)c(C)c1	-61	0	1	-6	-54*
C[C@@H]1CN([C@@H](C)CO)C(=O)c2cc(NC(=O)Nc3ccc(C(F)(F)F)cc3)ccc2O[C@@H](C)CCCCO[C@H]1CN(C)S(=O)(=O)c1cccs1	.	.	-5	.	.
CC(C)NC(=O)Nc1ccc2c(c1)CC(=O)N([C@@H](C)CO)C[C@@H](C)[C@H](CN(C)C(=O)Nc1ccc3c(c1)OCO3)O2	.	.	11	.	.
COc1ccc(-c2cn3cccc(C)c3n2)cc1F	42	2	0	1	23
CNC(=S)Nc1ccc([N+](=O)[O-])cc1C	13	0	.	1	-4
c1ccc(CCSc2nccn2-c2ccccc2)cc1	58*	3	26	0	36
NNc1ccc(S(=O)(=O)N2CCCCC2)cn1	-19	0	54*	0	3
COc1cccc(NC(=O)CSc2nn3c(=O)c(C)nnc3s2)c1	3	0	67*	-4	-5
CCCSc1nsc(NC(=O)Nc2ccc(F)cc2F)n1	68*	0	-2	1	53
Brc1ccc(-c2cn3c(n2)SCC3)cc1	63*	4	4	-4	26
CC(C)(C)C(=O)OCc1nc(-c2ccc3c(c2)OCCO3)cs1	-62	2	-12	9	-52*
